“And” between values parts separate entries of the source, which are not always exact repeats. Equal entries are not always repeated. Records with an inconclusive call do not appear. The source made the active and inactive calls. The calls were made as follows, unless noted: active = hit-call score of the fitted dose curve at least 0.9, where 1 is the maximum; inactive = score below 0.9.

This note sets out measurements from PubChem BioAssay (EPA / NIEHS).

The test system of one assay is DIO2 (gene 1734). Put plainly: CCTE_GLTED_hDIO2: CCTE's human Deiodinase 2 (DIO2) Inhibition Assay, Great Lakes Toxicology and Ecology Division (GLTED) Lab (AID 2284050; active = hit-call score of the fitted dose curve at least 0.9, where 1 is the maximum). In outline: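 Cell-free human DIO2 enzyme was incubated with test chemical for 3 h; iodide liberated from substrate was then quantified by the Sandell-Kolthoff reaction (absorbance), run in triplicate. Loss of signal versus DMSO baseline indicated inhibition.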

Another assay concerns DIO3 (gene 1735). Put plainly: CCTE_GLTED_hDIO3: CCTE's human Deiodinase 3 (DIO3) Inhibition Assay, Great Lakes Toxicology and Ecology Division (GLTED) Lab (AID 2284055; active = hit-call score of the fitted dose curve at least 0.9, where 1 is the maximum;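 as to AC50: potency is for inhibition seen as loss of released iodide signal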). In outline:
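Cell-free assay with human DIO3 enzyme produced by adenovirus expression; enzyme incubated with test chemical for 3 hours. Liberated iodide then measured by Sandell-Kolthoff absorbance; loss of signal versus DMSO baseline indicates inhibition, run in triplicate.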

The nature of assay [1]: CCTE_Shafer_MEA_dev_network_spike_number: CCTE's Neural Network Formation Assay for Number of Network Spikes, Shafer Lab (AID 2284048).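 Also: synchronized bursts across electrodes counted on days 5 7 9 12 and integrated as AUC.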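 As to AC50: fit as a loss of signal meaning fewer network spikes than DMSO.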 In outline:
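Primary rat cortical neurons were seeded at 1.5 x 10^5 cells/well on PEI-coated 16-electrode MEA wells with laminin, exposed from plating day 0, compound renewed at DIV 5 and 9. Network spikes were recorded on days 5, 7, 9, 12 and summarized as trapezoidal AUC versus DMSO.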

Assay [2] in a line: CCTE_Shafer_MEA_dev_network_spike_peak: CCTE's Neural Network Formation Assay for Mean Number of Electrodes in Network Spike, Shafer Lab (AID 2284049).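 As to AC50: fitted for loss of signal meaning fewer electrodes in network spikes than DMSO.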 In outline:
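Continuous 12-day exposure of rat cortical cultures, starting at plating, on MEA plates. Endpoint: electrodes participating in network-spike peaks, AUC across DIV 5–12, DMSO as negative control.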

Assay [3] can be described thus: CCTE_Shafer_MEA_dev_spike_duration_mean: CCTE's Neural Network Formation Assay for Mean Spike Duration, Shafer Lab (AID 2284051).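 As to AC50: potency for a decrease in mean network spike duration versus DMSO.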 In outline: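 Spontaneous activity was recorded on days 5, 7, 9 and 12 from rat cortical cultures grown on microelectrode arrays and dosed continuously from day 0, with media and compound renewed after the DIV 5 and 9 recordings. Network-spike duration was collapsed by area under the curve.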

The nature of assay [4]: CCTE_Shafer_MEA_dev_network_spike_duration_std: CCTE's Neural Network Formation Assay for Standard Deviation of Network Spike Duration, Shafer Lab (AID 2284052).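 Also: hits are decreases in network spike duration SD versus DMSO vehicle.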 In outline:
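Network spike duration variability was collapsed across recordings on days 5, 7, 9 and 12 by trapezoidal area-under-curve and fitted downward against DMSO. Cultures were rat cortical neurons on PEI-coated MEA plates, dosed continuously from plating, refed with compound DIV 5/9.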

A short description of assay [5]: CCTE_Shafer_MEA_dev_per_network_spike_spike_number_mean: CCTE's Neural Network Formation Assay for Mean Number of Spikes in a Network Spike, Shafer Lab (AID 2284053).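 As to AC50: fitted as decrease in spikes per network spike relative to DMSO.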 In outline:
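Mean spike count within each network spike, taken in a 0.05 s window at its peak, was recorded on days 5, 7, 9 and 12 and integrated as trapezoidal area under the curve. Rat cortical cultures on MEA plates received continuous compound from day 0, refreshed at medium changes on DIV 5 and 9.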

Assay [6] in a line: CCTE_Shafer_MEA_dev_per_network_spike_spike_percent: CCTE's Neural Network Formation Assay for Percent of Spikes in a Network Spike, Shafer Lab (AID 2284054). In outline: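 Primary rat cortical neurons on 16-electrode MEA wells (PEI-coated, laminin at plating), exposed from day 0 with renewal at DIV 5 and 9; spikes within 0.05 s of network-spike peaks over total spikes, AUC across days 5, 7, 9, 12.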

The nature of assay [7]: UKN5_HCS_SBAD2_cell_viability: Viability Assessment in the University of Konstanz (UKN) Leist Lab Neurite Outgrowth Assay in human iPSC-derived immature Dorsal Root Ganglia Neurons (UKN5) (AID 2284056). As to the method:
UKN5_HCS_SBAD2 is a cell-based, multiplexed-readout assay screening for neurite outgrowth and cell viability that uses SBAD2 (peripheral neurons differentiated from iPSC), a human peripheral nervous system cell line, with measurements taken at […] after chemical dosing in a microplate: 96-well plate. UKN5, also referred to as PeriTox, is an assay that uses human iPSC line SBAD2 as a model of peripheral neurons. Following 24 hr chemical exposures in multi-well plates, neurite area is evaluated as a marker of neurite outgrowth using high-content imaging of cells stained with calcein-AM. Cell viability is assessed using stain Hoechst H-33342.UKN5_HCS_SBAD2_cell_viability is an assay component measured from the UKN5_HCS_SBAD2 assay. It is designed to make measurements of enzyme activity, a form of viability reporter, as detected with Fluorescence intensity signals by HCS Fluorescent Imaging.The assay endpoint UKN5_HCS_SBAD2_cell_viability was analyzed with bidirectional fitting relative to DMSO as the negative control and baseline of activity. Using a type of viability reporter, gain or loss-of-signal activity can be used to understand viability effects. To generalize the intended target to other relatable targets, this assay endpoint is annotated to the cell cycle intended target family, where the subfamily is viability. […]

A short description of assay [8]: CCTE_Shafer_MEA_dev_LDH: CCTE's Lactate Dehydrogenase Assay for Cytotoxicity in the Neural Network Formation Assay, Shafer Lab (AID 2284068; active = hit-call score of the fitted dose curve at least 0.9, where 1 is the maximum;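 also: exposure for twelve days from plating with re-dosing on DIV 5 and 9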). In outline:
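Primary rat cortical neurons were cultured on PEI-coated MEA plates and exposed from plating through day 12, with compound renewed at medium changes on DIV 5 and 9. LDH activity was read spectrophotometrically; loss of signal versus DMSO indicates reduced viability.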

`CC(C)CCCCCCCCCCCCCCC(=O)O`: the AC50 (commonly the concentration giving half of the maximal activity seen) in the assay on DIO2 (gene 1734) is 100 µM (active); in the assay with DIO3 (gene 1735), 19.4 µM (active).
Regarding `FC(F)(F)COCC(F)(F)F`, the call in assay [1], in [2], in [3], in assay [4], in [5] and in assay [6] was inactive.
As to `Cc1cc(S(=O)(=O)O)ccc1N=Nc1c(O)ccc2ccccc12`, the compound was classed as inactive in the assay on DIO2 (gene 1734) and in the assay with DIO3 (gene 1735).
Turning to `CCCCCCCCC=CCCCCCCCC1=NCCN1CCO`, the AC50 is 60.9 µM (active) with DIO2 (gene 1734) and 3.92 µM (active) with DIO3 (gene 1735).
Taken in the same sequence, the figures for `CCOC(=O)[C@@H](C)Oc1ccc(Oc2nc3ccc(Cl)cc3o2)cc1` were 23.5 µM (active) and 7.15 µM (active).
For the compound `CCCCC(CC)COC(=O)c1ccc(O)cc1` (stereo not drawn), the AC50 in the assay with DIO2 (gene 1734) was 82.5 µM (active); in the assay on DIO3 (gene 1735), 79.1 µM (active).
As for `Oc1c(Cl)cc(Cl)c(Cl)c1Cc1c(O)c(Cl)cc(Cl)c1Cl`, the AC50 is 830 nM (active) and 526 nM (active) in assay [1]; 1.19 µM (active) and 1.83 µM (active) in [2]; 1.66 µM (active) and 1.35 µM (active) in assay [3]; 972 nM (active) and 727 nM (active) in assay [4]; 809 nM (active) and 929 nM (active) in [5]; 1.03 µM (active) and 842 nM (active) in assay [6]. Moreover, the AC50 in assay [7] was 73.5 µM (active); in assay [8] it was 1.26 µM (active) and 1.25 µM (active).
For `COCCOCCOCCO`, the compound was called inactive in [1], in assay [2], in [3], in [4], in [5] and in assay [6]. In assay [8], the result was inactive.
For the compound `Oc1ccc2cc(SSc3ccc4cc(O)ccc4c3)ccc2c1`, the AC50 with DIO2 (gene 1734) is 22.2 µM (active); in the assay on DIO3 (gene 1735), 3.47 µM (active).
Turning to `COCCc1ccc(OCC(O)CNC(C)C)cc1` (stereo not drawn), the compound was classed as inactive in assay [1], in assay [2], in assay [3], in [4], in assay [5] and in [6]. Besides, the compound was classed as inactive in [8].
As to `CCCCCC(C=O)=Cc1ccccc1`, the AC50 was 62.6 µM (active) with DIO2 (gene 1734) and 16.4 µM (active) in the assay with DIO3 (gene 1735).
Regarding `CCCCCCCCCCCCN1CCCCCC1=O`, the AC50 with DIO2 (gene 1734) is 116 µM (active); in the assay with DIO3 (gene 1735), 89.2 µM (active).
Taken in the same sequence, the figures for `C=C(C)C(=O)OCCOC1CC2CC1C1C=CCC21` (stereo not drawn) were 13 µM (active) and 6.43 µM (active).
Taken in the same sequence, the figures for `CCCCCCCCCCCCCCN(CCO)CCO` were 39.9 µM (active) and 7.58 µM (active).
Consider `CS(=O)(=O)OCCCCOS(C)(=O)=O`, for which the compound was called inactive in assay [1], in [2], in assay [3], in assay [4], in [5] and in assay [6].
On to `CCOc1ccc(N=Nc2ccc(C=Cc3ccc(N=Nc4ccc(OCC)cc4)cc3S(=O)(=O)O)c(S(=O)(=O)O)c2)cc1`, for which the values for the AC50 with DIO2 (gene 1734) and in the assay on DIO3 (gene 1735) were 43.9 µM (active) and 35.6 µM (active), respectively.
Regarding `O=CCc1ccccc1`, the call in the assay on DIO2 (gene 1734) was inactive. The AC50 in the assay on DIO3 (gene 1735) is 74.8 µM (active).
For `CCc1cc(Cc2cc(CC)cc(C(C)(C)C)c2O)c(O)c(C(C)(C)C)c1`, the AC50 was 83.3 µM (active) in the assay with DIO2 (gene 1734) and 10.7 µM (active) in the assay with DIO3 (gene 1735).
In the case of `CCCCCCCCCCCCCC(=O)OCC(O)CO` (stereo not drawn), the AC50 was 100 µM (active) in the assay with DIO2 (gene 1734) and 47.9 µM (active) in the assay with DIO3 (gene 1735).
Take `CN(C)CCOC(C)(c1ccccc1)c1ccccn1` (stereo not drawn): the result in assay [1], in [2], in assay [3], in assay [4], in assay [5] and in assay [6] was inactive. Besides, in assay [8], the call was inactive.
Regarding `COc1ccc(N=Nc2cc(C)c(N=Nc3ccc(S(=O)(=O)O)cc3)cc2OC)cc1`, the AC50 with DIO2 (gene 1734) and in the assay on DIO3 (gene 1735) was 100 µM (active) each time.
Regarding `C=C1CC[C@H](O)C/C1=C/C=C1\CCC[C@]2(C)[C@@H]([C@H](C)/C=C/[C@H](C)C(C)C)CC[C@@H]12`, the figures for the AC50 with DIO2 (gene 1734) and in the assay on DIO3 (gene 1735) were 19.8 µM (active) and 2.3 µM (active), respectively.
